The values that follow come from PubChem BioAssay AID651871 (Sanford-Burnham Center for Chemical Genomics, 2012).

Values joined by “and” are separate entries in the source; they are usually repeats but may differ in a detail not shown here. Equal values may be shown once.

This test has as its system H9c2. Kind of test: protection of cardiomyocytes from stress damage, SAR follow-up, cell-based, panel, H9c2 and HL-1, ATP luminescence, set 2 (AID 651871).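 Further: cells exposed to stressor for 2 h before ATP readout; reference of the scale not given here.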 The conditions noted are these: H9c2/HL-1 cardiomyocytes, 2-deoxyglucose stress, with 2-deoxyglucose; run 9, at 79 µM (top of the series).
As for `COc1ccc2c(c1OC)C(=O)N1c3ccccc3C(=O)N(Cc3cccc(Cl)c3Cl)C21` (stereo not drawn), the activity (protection/inhibition) is 81.1% and 78.3% and -1.59%.

As to `COc1ccc2nc(-c3cc(OC)c(OC)c(OC)c3)cc(C(=O)NCC(=O)Nc3ccc(C(C)=O)cc3)c2c1`, the activity (protection/inhibition) turned out to be 84.5%. For `CCOC(=O)c1cccc(NC(=O)CNC(=O)c2cc(-c3cc(OC)c(OC)c(OC)c3)nc3ccccc23)c1` the value was 90.9%.
